FBW7 activator: activators of human E3 ligase FBW7; AlphaScreen FBW7–phospho-cyclin E peptide binding, activator screen; normalized activity (activation), % at 26.1 µM; actives 0.13% (n = 650,000); in the data active = normalized activity above about 1.9%;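 also: purified mutant Fbw7 with reduced substrate affinity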
Target sequence (Q969H0 whole entry, looked up): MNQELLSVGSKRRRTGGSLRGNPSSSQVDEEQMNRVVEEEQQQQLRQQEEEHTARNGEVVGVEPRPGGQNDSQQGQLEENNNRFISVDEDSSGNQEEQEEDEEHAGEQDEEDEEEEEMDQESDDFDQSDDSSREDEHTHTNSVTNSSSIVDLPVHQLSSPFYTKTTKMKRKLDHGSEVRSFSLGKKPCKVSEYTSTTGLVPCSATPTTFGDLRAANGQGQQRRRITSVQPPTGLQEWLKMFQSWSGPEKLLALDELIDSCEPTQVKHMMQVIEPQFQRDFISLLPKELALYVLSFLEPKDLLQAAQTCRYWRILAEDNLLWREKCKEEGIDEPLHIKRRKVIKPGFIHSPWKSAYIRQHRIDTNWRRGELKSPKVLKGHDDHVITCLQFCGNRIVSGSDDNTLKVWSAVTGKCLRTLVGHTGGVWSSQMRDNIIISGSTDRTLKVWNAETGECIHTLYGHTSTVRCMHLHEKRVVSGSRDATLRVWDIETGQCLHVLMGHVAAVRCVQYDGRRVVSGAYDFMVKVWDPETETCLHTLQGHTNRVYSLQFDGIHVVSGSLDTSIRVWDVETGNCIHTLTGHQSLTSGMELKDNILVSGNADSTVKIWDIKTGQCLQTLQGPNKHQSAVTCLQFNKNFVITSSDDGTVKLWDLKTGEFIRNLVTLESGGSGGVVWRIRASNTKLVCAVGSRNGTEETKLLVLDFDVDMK
GPR151 ag: human GPR151 activation | activation, % at 11.2 µM | PathHunter beta-arrestin GPR151 cells, luminescence | actives 1% (n = 650,000) | Q8TDV0; in the data active = activation above about 4.9%
TEAD-YAP block: TEAD-YAP interaction inhibition; actives 1.4% (n = 640,000); inhibition, % at 9.12 µM; HEK-TIYL cells, TEAD-Gal4/YAP UAS-luciferase luminescence; in the data active = inhibition above about 32%
MITF inh: human MITF inhibition, primary screen | O75030 | AlphaScreen MITF homodimerization, bead proximity signal | inhibition, % at 2.6 µM | actives 0.91% (n = 650,000); in the data active = inhibition above about 50%
MITF confirm: confirmation of human MITF inhibitors; actives 16% (n = 4,700); AlphaScreen MITF homodimerization, biotin/His-MITF beads; AID 1259372; shares compounds with MITF inh; inhibition, % at 2.6 µM;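 active = inhibition above a cutoff derived from the DMSO control wells, cut at about 28% in these data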;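 also: inhibitors lower the bead chemiluminescence by keeping MITF from dimerizing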
AS interf DR: counter-screen: compounds optically interfering with AlphaScreen; actives 6% (n = 480); AlphaScreen optical interference counterscreen, cell-free; shares compounds with MITF inh; IC50, µM; AID 1259373; call rule not given here
AS interf ctr: optically interferes with AlphaScreen signal | shares compounds with MITF inh | LysRS AlphaScreen counterscreen, signal interference, triplicate | inhibition, % at 2.6 µM | actives 7.6% (n = 4,700) | AID 1259376;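 active = inhibition above a cutoff derived from the DMSO control wells, cut at about 30% in these data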
Large screens that a line does not name were inactive (follow-up assays come after a bar, where shown). Shown are actives, neighbours in structure and some others; about 3.4% of the full set was active somewhere.

c1ccc(Cc2nc(NCC3COc4ccccc4O3)c3c4c(sc3n2)CCCC4)cc1 (centres undefined)	none
CCCCCOc1ccc(NC(=O)C(=O)NCc2ccc3c(c2)OCO3)cc1	none
Cc1cc(/C=C2/C=CC(=O)O2)oc1C	MITF inh 75 | MITF confirm 72 | AS interf DR inactive | AS interf ctr inactive
CCC(C)NCCOCCOc1ccc(C)cc1Cl (centres undefined)	MITF inh 77 | MITF confirm inactive | AS interf ctr inactive
COc1cccc(CN2CCN(Cc3ccccc3C)CC2)c1OC	MITF inh 77.3 | MITF confirm inactive | AS interf ctr inactive
Cc1cc(C)n(CCNC2CCN(c3cccc(NC(=O)C4CC4)c3)CC2)n1	none
Cc1sc2ncnc(N3CCCCC3)c2c1-c1ccccc1	none
COc1cc(C2/C(=C(/O)c3ccc(Cl)cc3)C(=O)C(=O)N2CCO)ccc1O (centres undefined)	none
Cc1sc(NC(=O)CN(Cc2ccc(F)cc2)C(=O)C(C)(C)C)c(C(N)=O)c1C	MITF inh 68 | MITF confirm inactive | AS interf ctr inactive
Cc1ccc(NC(=O)CN(C)C2CCN(C)CC2)c(Cl)c1	MITF inh 67 | MITF confirm inactive | AS interf ctr inactive
COc1cc(-c2nn3cc(-c4ccccc4)nc3s2)cc(OC)c1OC	none
Cc1ccc2c(c1C)C(C)(C)C1(C=Nc3c(ccc4ncccc34)O1)N2C (centres undefined)	MITF inh 57 | MITF confirm 52 | AS interf ctr 52
COc1ccc(-c2[nH]nc3nc(-c4cc(OC)c(O)c(OC)c4)cc(C(=O)O)c23)cc1	MITF inh 70 | MITF confirm inactive | AS interf ctr inactive
c1ccc(-c2cc(N3CCOCC3)nc(-c3ccccn3)n2)cc1	MITF inh 77 | MITF confirm inactive | AS interf ctr inactive
CN(C)c1ccc(-c2ccc(OC3CCN(S(C)(=O)=O)CC3)cc2)cn1	none
COc1ccccc1NC(=S)NCCCn1ccnc1	MITF inh 78.5 | MITF confirm inactive | AS interf ctr inactive
CCOc1cc(CN2CCN(Cc3ccccc3F)CC2)ccc1OC	MITF inh 65.4 | MITF confirm inactive | AS interf ctr inactive
CC(=O)c1ccc(NC2=C(N3CCOCC3)C(=O)c3ccccc3C2=O)cc1	none
CCCCCCCCCCCCCCCCSC[C@H](COP(=O)(O)OCC[N+](C)(C)C)NC(=O)CCCCCCCCCCCCCCC	none (no result: FBW7 activator, TEAD-YAP block)
O=C1NC(=O)C(Cc2cc(Cl)c3cccnc3c2O)C(=O)N1	MITF inh 58 | MITF confirm 82 | AS interf ctr 85
N#Cc1c(-c2ccc(Cl)cc2)cc(-c2ccccc2)nc1N	none
COc1ccc(OC)c(CN2CCCC(C(=O)N3CCCCC3)C2)c1 (centres undefined)	MITF inh 78 | MITF confirm inactive | AS interf ctr inactive
O=C(c1cccc(F)c1)N1CCN(Cc2cccc(F)c2)CC1	MITF inh 57 | MITF confirm inactive | AS interf ctr inactive
Cc1cc(C)nc(NC(=NCc2ccccc2Cl)NS(=O)(=O)c2c(Cl)nc(C)c(Cl)c2C)n1	none
Cc1ccc(C)c(OCCCN2CCOCC2)c1Cl	none
Cc1cc(C)n(CCNC2CCN(c3ccc(C(=O)NC(C)c4ccccc4)cc3)CC2)n1 (centres undefined)	MITF inh 91 | MITF confirm inactive | AS interf ctr inactive
Cc1ccc(CCNC(=O)Nc2ccc(C)cc2)cc1	none
CC(=O)N(Cc1ccc(F)cc1)C1=C(Cl)C(=O)c2ccccc2C1=O	none
COC(=O)c1cc(S(=O)(=O)NCCCN(C)Cc2ccccc2)c[nH]1	MITF inh 56.4 | MITF confirm inactive | AS interf ctr inactive
O=[N+]([O-])c1ccc(CN2CCC(N3CCN(CCO)CC3)CC2)cc1	MITF inh 53 | MITF confirm inactive | AS interf ctr inactive
Cc1ccccc1CC1(CO)CCCN(S(=O)(=O)N(C)C)C1 (centres undefined)	none
O=C1CCCN1CCn1cnc2c(NCc3nc4ccccc4[nH]3)nc(Nc3ccccc3)nc21	MITF inh 52 | MITF confirm inactive | AS interf ctr inactive
Cc1ccc(OCCN2CCOCC2)c(Br)c1	MITF inh 64 | MITF confirm inactive | AS interf ctr inactive
